{"source": "PubChem BioAssay (NCI)", "note": "Compounds without any hit were thinned out: in the full panel of roughly 83,000, 20% have a hit.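 Interpretation: 100, growth as untreated; towards 0, rising growth inhibition; 0, no net growth; 0 to -100, cell death. Compounds scoring below 10 were considered active.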 A number with no mark means an inactive call. Calls of active or inactive are those of the source.", "data": [{"system": "SF-295 CNS", "test": "NCI-60 one-dose screen, 48 h (100 = growth as untreated, 0 = no growth, -100 = all killed)", "conditions": "10 µM", "units": {"growth": "%"}, "values": [{"smiles": "CCN(CC)CCOc1cccc2c1C(=O)c1ccccc1C2=O", "growth": 96.8}, {"smiles": "Cc1c2cnccc2c(C)c2c1oc1ccccc12", "growth": 74.9}, {"smiles": "O=C(Nc1ccc(NS(=O)(=O)c2ccc(F)cc2)cc1)C12CC3CC(CC(C3)C1)C2", "growth": 91.2}]}, {"system": "SF-539 CNS", "test": "NCI-60 one-dose screen, 48 h (100 = growth as untreated, 0 = no growth, -100 = all killed)", "conditions": "10 µM", "values": [{"smiles": "CCc1ccc(-c2ccc(-n3nc(C)c4c(N)nc(Cc5ccccc5)nc43)cc2)cc1", "growth": "80.9%"}, {"smiles": "O=[N+]([O-])c1ccc2ncccc2c1Cl", "growth": "12.9%"}, {"smiles": "Cc1ccc(-n2nnnc2N)c(C)c1", "growth": "123%"}, {"smiles": "Oc1ccc(-c2[nH]c3ccccc3c2-c2nc3ccccc3o2)cc1", "growth": "82.7%"}, {"smiles": "CCc1ccc(C2=NN(c3ccc(S(C)(=O)=O)cc3)C(=O)CC2)cc1", "growth": "15.1%"}, {"smiles": "COc1ccc(-c2nn(-c3cccc(Cl)c3)cc2-c2c(C#N)c(=O)n3[nH]c(-c4ccc(C)cc4)nc3c2C#N)cc1", "growth": "34.8%"}, {"smiles": "O=C1c2ccccc2C(=O)c2c1ccc(C(Br)Br)c2[N+](=O)[O-]", "growth": "90.2%"}, {"smiles": "CCOC(=O)CC(S(=O)(=O)c1ccccc1)S(=O)(=O)c1ccccc1", "growth": "104%"}, {"smiles": "CC(=O)Nc1ccc(S(=O)(=O)c2ccnc3cc(Cl)ccc23)cc1", "growth": "99.5%"}, {"smiles": "O=C(Nc1cc([N+](=O)[O-])c2[nH]c(=O)c3ccccc3c2c1)C(F)(F)F", "growth": "93.6%"}, {"smiles": "COc1cc2c(cc1NC(=O)C(F)(F)F)-c1ccc(NC(=O)C(F)(F)F)cc1C2", "growth": "80.6%"}, {"smiles": "COc1ccc(/C(C#N)=C/c2cccc(OC)c2OC)cc1", "growth": "94.6%"}, {"smiles": "C/C(=C/CCC(C)[C@@H]1CC[C@]2(C)C3=C(CC[C@@]12C)[C@@]1(C)CCC(=O)C(C)(C)[C@@H]1CC3)C(=O)O", "note": "(stereo partly drawn)", "growth": "-76% (active)"}, {"smiles": "N#CC1=CC2CN(Cc3ccccc3)C1C1C(=O)N(c3ccccc3)C(=O)C21", "note": "(stereo not drawn)", "growth": "98.5%"}, {"smiles": "COC(=O)C1OC1c1cc([N+](=O)[O-])ccc1OC", "note": "(stereo not drawn)", "growth": "98.4%"}, {"smiles": "O=c1cn[nH]c2ccc(Br)cc12", "growth": "95.6%"}, {"smiles": "COc1cc(CNC(=O)C2CSC3(C)c4ccccc4C(=O)N23)cc(OC)c1OC", "note": "(stereo not drawn)", "growth": "98.2%"}, {"smiles": "O=C1/C=C/[C@@H](O)[C@@H]2C[C@@H](O)C[C@H]2/C=C/CCC[C@H](C(F)(F)F)O1", "growth": "21.4%"}, {"smiles": "O=C1CCn2c1c(O)c1ccccc1c2=O", "growth": "113%"}, {"smiles": "COc1ccc(/C(=N\\N)C(=O)c2ccccc2)cc1", "note": "(tested in a mixture with another compound)", "growth": "114%"}, {"smiles": "O=C(CCl)Nc1ccc(Cc2ccc(NC(=O)CCl)cc2)cc1", "growth": "-87.7% (active)"}, {"smiles": "CCOC(=O)C1=CSC2=NC3=C(CCC/C3=C\\c3cc(OC)c(OC)c(OC)c3)C(c3cc(OC)c(OC)c(OC)c3)N12", "note": "(stereo not drawn)", "growth": "49.9%"}, {"smiles": "C=CCSC(CC)(CC)C(=O)NC", "growth": "103%"}, {"smiles": "CCN(CCCNc1cc2c(c(N)c1S(=O)(=O)O)C(=O)c1ccccc1C2=O)c1ccccc1", "growth": "98.4%"}, {"smiles": "Cc1ccc(S(=O)(=O)N/N=C2\\CCCc3ccccc32)cc1", "growth": "108%"}, {"smiles": "COc1cc(-c2nn(-c3cccc(NC(=O)CCNc4ccc(N5CCOCC5)cc4)c3)cc2-c2ccncc2)ccc1Cl", "growth": "29.1%"}, {"smiles": "COc1cc2c(cc1NC(=O)C(Cl)Cl)-c1ccc(NC(=O)C(Cl)Cl)cc1C2", "growth": "-14.9% (active)"}, {"smiles": "OCC1OC2C(NC(=S)N2c2ccccc2)C(O)C1O", "note": "(stereo not drawn)", "growth": "102%"}, {"smiles": "Cc1cc(O)ccc1C1=NN(c2ccc(S(C)(=O)=O)cc2)C(=O)CC1", "growth": "73.8%"}, {"smiles": "Cc1c(Cl)cccc1NC(=O)CN1CCOCC1", "growth": "106%"}, {"smiles": "O=C1c2ccccc2C(=O)c2c1ccc(C(Br)Br)c2Cl", "growth": "69.9%"}, {"smiles": "CC[C@@H](C(=O)[C@@H](C)[C@@H](O)[C@H](C)[C@@H]1O[C@@H]([C@@H](CC)C(=O)N(CC)CC)CC[C@@H]1C)C1O[C@]2(C=CC(=O)[C@]3(CC[C@@](C)([C@H]4CC[C@](O)(CC)[C@H](C)O4)O3)O2)[C@H](C)C[C@@H]1C", "note": "(stereo partly drawn)", "growth": "44.8%"}, {"smiles": "COc1cc(C(=O)n2nc(-c3cc(OC)c(OC)c(OC)c3)nc2N)cc(OC)c1OC", "growth": "96.6%"}, {"smiles": "COc1ccc(C(=O)N2C=Cc3ccccc3C2C#N)cc1", "note": "(stereo not drawn)", "growth": "96.8%"}, {"smiles": "COc1ccc(-c2nn(-c3cccc(Cl)c3)cc2-c2cc(-c3ccccc3)[nH]c(=O)c2C#N)cc1", "growth": "-45.9% (active)"}, {"smiles": "CCOC(=O)C1C(C(=O)OCC)C2C(=O)C3C(C(=O)OCC)C(C(=O)OCC)C3C(=O)C12", "note": "(stereo not drawn)", "growth": "105%"}, {"smiles": "CC1=CC2C(C(O)CC3(C)C2CC(C)C32OCOC23COCO3)C2(C)C/C(=C/O)C(=O)C=C12", "note": "(stereo not drawn)", "growth": "41.5%"}, {"smiles": "CCN(CC)CCOc1cccc2c1C(=O)c1ccccc1C2=O", "growth": "99.7%"}, {"smiles": "Cc1c2cnccc2c(C)c2c1oc1ccccc12", "growth": "96.6%"}, {"smiles": "O=C(Nc1ccc(NS(=O)(=O)c2ccc(F)cc2)cc1)C12CC3CC(CC(C3)C1)C2", "growth": "106%"}]}]}
